Not all results are given here.
aSyn UTR act – Activators via SNCA 5'UTR binding, MLPCN | alpha-synuclein 5'UTR reporter, activators screen | activity score, % (tested at 7.5 µM), hits read low | 300,000 tested, 7.1% active; in the data active means activity score below about -60%
An asterisk follows results filed as active.

SMILES | aSyn UTR act
N#Cc1ccc(-c2cccnc2)nc1SCC(=O)Nc1sc2c(c1C#N)CCC2 | -88*
O=C(COc1ccc2c(c1)OCO2)Nc1ccccc1F | -98*
Cc1ccc2oc(/N=C(\N)NC(=O)C(C)(C)C)nc2c1 | 96
Cn1c(SCC(=O)c2ccccc2)ncc(C(=O)Nc2ccccc2)c1=O | -67*
Nc1ccc(-c2ncc(-c3ccccc3)o2)cc1 | 86
COc1cc(/C=N/NC(=O)c2ccc(O)cc2)ccc1OCC(=O)Nc1cccc([N+](=O)[O-])c1 | -82*
O=C(O)CCCN1C(=O)/C(=C\c2ccc(-c3nc4ccccc4s3)o2)SC1=S | -83*
CCCCNC(=O)Nc1nc2ccccc2s1 | -81*
Cc1cc(C(=O)CN2CCCC(C)C2)c(C)n1-c1ccc(F)cc1 (stereo not drawn) | -126*
CC(=O)c1ccc(Nc2nc(C)cc(C)n2)cc1 | -126*
O=C(Nc1ccc(SC(F)F)cc1)C12CCC(CC1)C2 | -80*
CCOC(=O)c1ccc2nc3c(cc2c1)CCS3 | -148*
Cc1ccc(CC(=O)Nc2ncc([N+](=O)[O-])s2)cc1 | -136*
CS(=O)(=O)c1ccc2nc(NC(=O)Nc3ccccc3F)sc2c1 | -109*
COc1ccc(-c2nnc(SCC(=O)Nc3cc(F)ccc3C)o2)cc1 | -161*
CC(C)CC(=O)Nc1ccc2oc(-c3cccnc3)nc2c1 | -120*
CCC(=O)Nc1nc2ccccc2n1Cc1ccccc1Cl | 72
COCCCNC(=O)c1ccc(Cn2c(=O)c3ccccc3n(Cc3ccccc3C#N)c2=O)cc1 | 55
Cc1occc1C(=O)NNC(=S)Nc1ccccc1C(F)(F)F | -86*
O=C1CCC(C(=O)N2CCCCO2)CN1CCc1ccccc1 (stereo not drawn) | -89*
CCCCc1c(C)c(C#N)c2nc3ccccc3n2c1Cl | 109
Cc1nc(NC(=O)c2ccccc2O)sc1C | -128*
CN(C)CCCN(C(=O)C1=COCCO1)c1nc2ccc(Br)cc2s1 | -63*
COc1ccc(NC(=O)OC(C)C)cc1 | -70*
CSc1nc2ccc(NC(=O)C3CCCO3)cc2s1 (stereo not drawn) | -125*
SMILES | aSyn UTR act
O=[N+]([O-])c1cccc(-c2ccc(SCc3ccccn3)nn2)c1 | -97*
COc1ccc(C(=O)N/N=C(\c2ccccc2)c2ccccn2)cc1 | 107
CCOC(=O)C1CCN(c2ccc(-c3cccs3)nn2)CC1 | -212*
O=C(NCCc1cccc(Cl)c1)c1cccs1 | -115*
O=C(CCN1CCC(c2cccs2)=N1)c1cccs1 | -94*
CCNC(=O)O/N=C(\C)c1sc(-c2ccc(Cl)cc2)nc1C | -77*
O=C(NNc1nc(-c2ccccc2)cs1)c1ccc(F)cc1 | 76
COc1cc2sc3ccc(-c4ccc(N(C)C)nc4)cc3c(=O)c2cc1OC | -141*
CCc1ccc2nc(NC(=O)C3CSC4(C)CCC(=O)N34)sc2c1 (stereo not drawn) | -107*
O=c1cc(-c2ccc(Cl)cc2)[nH]c2ccccc12 | -69*
COc1cc(/C=C2/SC(=S)N(Cc3ccccc3)C2=O)ccc1O | -67*
Cc1ccc(C(=O)NCCc2c[nH]c3ccccc23)c(C)c1 | -104*
CCc1ccc(O)c(-c2cc(C(=O)Nc3cccnc3)[nH]n2)c1 | -162*
COc1ccccc1NC(=O)COc1ccccc1C(=O)c1cnn(-c2ccccc2)c1 | -136*
CC1CCc2c(nc3ncnn3c2NCCc2ccccc2F)C1 (stereo not drawn) | -69*
COc1ccc(NC(=O)C/C(C)=N/NC(=O)c2ccccn2)c(OC)c1 | -107*
C/C(=N\NC(=O)c1csc(C)c1C)c1ccc(Cl)s1 | -125*
Cc1cc(NC(=O)c2ccccc2F)ncc1NC(=O)c1cccs1 | -63*
Cc1ccc([N+](=O)[O-])cc1N/C=C/C(=O)c1ccco1 | -138*
COc1ccc(-c2ccc(C3C(C#N)=C(N)Oc4n[nH]c(C)c43)o2)cc1 (stereo not drawn) | -65*
CC1(C)CC(=O)c2cnc(N3CCc4ccccc43)nc2C1 | -118*
COc1ccc(-c2csc(Nc3ccccc3)n2)cc1 | -150*
COc1ccc(C(=O)Cc2ccc(F)cc2)c(OC)c1 | -117*
O=c1c2ccccc2nc(N/N=C/c2c(O)ccc3ccccc23)n1O | 82
CCCC1=Nc2cc(C(=O)NCCCOCC)ccc2Sc2ccccc21 | 67
SMILES | aSyn UTR act
COc1cccc(C(=O)NNC(=S)NC2CCCCC2)c1 | -64*
CC[n+]1c(/C=C2\Sc3ccccc3N2C)ccc2cccc(C)c21 | 116
O=C(CSc1nc2ncccc2[nH]1)c1ccc2c(c1)OCO2 | -86*
Cc1ccc(CSc2nccc(-c3c(C)nc4ccccn34)n2)cc1 | -70*
O=C(Nc1ccccc1)c1cnc2n(c1=O)CCS2 | -100*
O=[N+]([O-])/C(C(Cl)=C(Cl)Cl)=C(\Sc1ccccc1)N1CCCCC1 | -116*
Nc1ccc2nc(-c3ccccn3)[nH]c2c1 | -161*
O=C(C#Cc1ccccc1)c1ccco1 | -141*
O=C(Cc1cccs1)NCc1ccc(Cl)cc1Cl | -155*
CN1CCC(=NNc2ncnc3sc4c(c23)CCCC4)CC1 | -82*
CCCCCCCC(=O)Nc1ccc(C(=O)N/N=C/c2cccc([N+](=O)[O-])c2)cc1 | 76
O=C(/C=C/c1ccc(F)cc1)NCc1cccs1 | -112*
Cc1ccccc1NC(=O)Nc1ccccn1 | -111*
O=C(COc1ccc(Cl)cc1Cl)Nc1ccccc1F | -175*
COc1cccc(/C=C2\CCC(C3CCCC3)C2=O)c1 (stereo not drawn) | -99*
COc1cccc(-c2nnc3sc(-c4ccccc4)nn23)c1 | -69*
CCC(C)n1ncn(-c2ccc(N3CCN(c4ccc(OCC5COC(Cn6cncn6)(c6ccc(Cl)cc6Cl)O5)cc4)CC3)cc2)c1=O (stereo not drawn) | 100
COc1ccc(OCc2cc(C(=O)NC(C)c3csc(C)n3)no2)c(Cl)c1 (stereo not drawn) | -119*
CN1C2CCC1/C(=C\c1ccccc1F)C(=O)/C2=C/c1ccccc1F | -89*
CCS(=O)(=O)c1ccc(OC)c(N=Nc2ccc(O)c3ncccc23)c1 | 66
CCN(CC)c1ccc(/C=C/c2cccc[n+]2C)c(OC)c1 | 59
CC(=O)Nc1ccc(C#Cc2ccc(NC(C)=O)cc2)cc1 | 74
Cc1cc(C)c2c(N)c(C(=O)Nc3ccc([N+](=O)[O-])cc3)sc2n1 | -144*
Cc1ccc(OCC(=O)O/N=C(\N)c2ccncc2)cc1C | -129*
Cc1ccc2cc(C#N)c(NCc3ccco3)nc2c1 | -67*
SMILES | aSyn UTR act
Cc1nc(NC(=O)c2cnccn2)ccc1Br | -101*
C[C@@H]1C=CC(=O)O[C@@H]1c1ccc(Cl)cc1 | -194*
CCc1nc(SCc2ccc(Br)cc2)n[nH]1 | -88*
COC(=O)c1ccccc1NC1=C/C(=N\S(=O)(=O)c2cccs2)c2ccccc2C1=O | -91*
O=C(Cc1nc2ccccc2s1)c1ccc(O)cc1O | -147*
c1ccc(-n2cnc3cc(NCc4cccs4)ccc32)cc1 | -167*
CCSc1ncc(/C=N/Nc2ccc(Cl)cc2)n1C | -181*
COc1cc(SC)ccc1C(=O)Nc1ccc2c(c1)OCO2 | -69*
Cc1cc(=O)oc2cc(NC(=O)c3c(Cl)cnn3C)ccc12 | -76*
O=C(NCc1ccco1)Nc1ccc(Br)cc1 | -119*
CCOC(=O)c1c(-c2ccccc2)nc2cc(C)ccn12 | -104*
O=C(CSc1ccccc1)Nc1ccc(N2CCOCC2)cc1 | -116*
O=C(c1ccccc1)c1cc(-c2ccccc2)on1 | -108*

Assay outcomes (PubChem BioAssay)
